CHO-K1 Ca antag = counter-screen for M1 antagonists: effect in parental CHO-K1 cells. ATP-induced calcium, Fluo-8 fluorescence. inhibition, % at 3 µM. 0.6% of 360,000 active. AID 602250;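 active = inhibition above a per-plate cutoff, the plate's mean sample inhibition plus 3 SD, cut at about 24% in these data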
CHRM1 antagonist = human CHRM1 antagonism. P11229. CHO-K1 hM1, Fluo-8 calcium fluorescence, ACh EC80 antagonist. inhibition, % at 3 µM. 1.3% of 360,000 active;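 active = percent inhibition above its own plate's cutoff, namely the mean of that plate's compound wells plus 3 SD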;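 also: peak over basal fluorescence ratio during 140 s after agonist addition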
Target sequence (P11229 whole entry, looked up): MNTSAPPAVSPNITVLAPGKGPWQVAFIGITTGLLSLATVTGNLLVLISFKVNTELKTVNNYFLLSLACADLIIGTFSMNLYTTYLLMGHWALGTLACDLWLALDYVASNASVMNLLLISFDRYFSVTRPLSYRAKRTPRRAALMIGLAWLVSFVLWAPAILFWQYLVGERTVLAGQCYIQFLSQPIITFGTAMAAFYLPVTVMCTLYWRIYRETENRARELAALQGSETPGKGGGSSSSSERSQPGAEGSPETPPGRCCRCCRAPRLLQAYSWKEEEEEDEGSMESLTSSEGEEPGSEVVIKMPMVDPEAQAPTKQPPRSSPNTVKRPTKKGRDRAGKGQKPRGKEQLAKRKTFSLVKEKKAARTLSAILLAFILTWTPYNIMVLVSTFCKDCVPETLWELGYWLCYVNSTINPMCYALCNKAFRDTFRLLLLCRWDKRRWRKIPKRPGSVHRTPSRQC
M1 ag = agonists of human M1 muscarinic receptor; 0.33% of 360,000 active; P11229; CHO-K1 hM1, Fluo-8 calcium fluorescence, agonist mode; 0% DMSO, 100% acetylcholine EC100; AID 588814; activation, % at 3 µM;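 active = activation above the run's mean compound activation plus 3 SD, cut at about 16% in these data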;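 also: peak over basal fluorescence ratio within a 140 s kinetic read after compound addition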
CHO-K1 Ca PAM = nonselective activator or artifact in parental CHO-K1 calcium assay; ATP EC20, Fluo-8 calcium fluorescence; 0% at ATP EC20, 100% at ATP max; activation, % at 3 µM; 0.02% of 360,000 active;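 active = activation above the run cutoff, the mean activation of all test compounds plus 3 SD, cut at about 40% in these data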;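 also: peak over basal fluorescence ratio in a 140 s read after ATP addition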
M1 PAM = potentiates human M1 receptor response to acetylcholine | P11229 | CHO-K1 hM1, Fluo-8 calcium fluorescence, ACh EC20; 0% = ACh EC20, 100% = maximal ACh | activation, % at 3 µM | 0.088% of 360,000 active; in the data active = activation above about 19%, passing the limit was not always enough
CHO-K1 Ca ag = counter-screen for M1 agonists: effect in parental CHO-K1 cells. AID 602248. 0.48% of 360,000 active. Fluo-8 calcium fluorescence; scaled to maximal ATP response, vehicle zero. activation, % at 3 µM; in the data active = activation above about 15%;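 also: untransfected CHO-K1 host cells lacking M1 receptor as counterscreen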
A number is an active result; 0 = inactive. Only some compounds are listed: those with a hit (about 2.3% of all), similar ones and a draw of the others.

SMILES	CHO-K1 Ca antag	CHRM1 antagonist	M1 ag	CHO-K1 Ca PAM	M1 PAM	CHO-K1 Ca ag
Cc1ccc(Cc2nc3ccccc3[nH]2)cc1	0	0	0	0	0	0
CC(C)CCN1C(=O)c2cccc3c(N)ccc(c23)C1=O	67	70	151	0	0	152
O=C(COc1ccc(Cl)cc1Cl)NC(=S)Nc1ccc(CN2CCOCC2)cc1	0	37.5	0	0	0	0
CCCCCC[n+]1ccccc1/C=C/c1ccc(N(C)C)cc1	51	74	30	0	0	36
O=C(Nc1ccc(F)cc1)Nc1cc(OCC(F)(F)F)cc(OCC(F)(F)F)c1	32	0	0	0	0	0
CC(CC(=O)Nc1ccc(Cl)c(S(=O)(=O)N2CCOCC2)c1)c1ccccc1 (stereo not drawn)	0	0	0	0	0	15
COc1ccc(S(=O)(=O)N(C)C[C@H]2Oc3ccc(NC(=O)Cc4cn(C)c5ccccc45)cc3C(=O)N([C@@H](C)CO)C[C@@H]2C)cc1	0	0	0	0	0	0
Cn1c(/C(C#N)=C/c2ccc(-c3ccc(S(N)(=O)=O)cc3)o2)nc2ccccc21	0	0	0	0	0	22
Cc1ccc(S(=O)(=O)NNC(=O)c2c(O)c3ccccc3[nH]c2=O)cc1	0	0	0	0	0	16
CCOC(=O)C1CCCN(C/C(O)=C(\C#N)c2nc(-c3ccccc3)cs2)C1 (stereo not drawn)	0	0	56	0	0	0
CCN1CCN(c2ccc(S(=O)(=O)N3CCCC3)cn2)CC1	0	36	0	0	0	0
CCOc1ccc(NC(=O)C(CC(=O)O)Cc2ccc(C)cc2)cc1 (stereo not drawn)	0	0	0	0	0	0
O=C(O)C1CCN(S(=O)(=O)c2ccc3[nH]ccc3c2)CC1	26	0	0	0	0	0
CCc1nc2ccccc2n1CC(=O)NC1CCS(=O)(=O)C1 (stereo not drawn)	0	0	0	0	0	0
COc1ccc(NC(=S)N2CCC3CC2c2cc(-c4ccc5c(c4)OCO5)ccc23)c(OC)c1 (stereo not drawn)	0	0	0	0	0	0
Cc1cc(N2CCCCCC2)nc2ccc(F)cc12	0	0	30.6	0	0	0
CCCC1C(=O)Nc2ccccc2N1C(=O)c1cccc(C)c1 (stereo not drawn)	0	68	0	0	0	0
CCN(CC)S(=O)(=O)c1cccc(NC(=O)/C=C/c2ccc([N+](=O)[O-])cc2)c1	0	0	0	0	0	0
CCOC(=O)N1CCC(NC(=O)c2ccccc2C(=O)O)CC1	0	0	0	0	0	0
O=C(COc1ccc(Cl)cc1Br)NC(=O)NC1CCCC1	0	31.1	0	0	0	0
c1ccc(C(c2ccccc2)c2noc(CN3CCN(C4CCCC4)CC3)n2)cc1	0	60	0	0	0	15
Cc1ccccc1OCCC(=O)Nc1cc(S(=O)(=O)N2CCCCC2)ccc1N1CCN(C)CC1	0	0	34.3	0	0	51.2
c1ccc(COc2ccc(CNCc3cccs3)cc2)cc1	0	41.1	0	0	0	0
Cc1cc(-c2onc(C)c2C(=O)O)no1	0	0	0	0	0	0
CC(C)N1CCN(c2ccncc2S(=O)(=O)N2CCOCC2)CC1	0	48	0	0	0	0
SMILES	CHO-K1 Ca antag	CHRM1 antagonist	M1 ag	CHO-K1 Ca PAM	M1 PAM	CHO-K1 Ca ag
O=C(OCC(=O)N1CCN(c2ccccc2)CC1)C1CCCN1S(=O)(=O)c1ccc(Cl)cc1 (stereo not drawn)	0	0	0	0	0	0
CCOC(=O)C1(CC2CCCCO2)CCN(C(=O)Nc2ccc(C(=O)OC)cc2)CC1 (stereo not drawn)	0	0	0	0	0	0
O=C(Cc1ccc(NS(=O)(=O)c2cccc(C(F)(F)F)c2)cc1)NCCN1CCOCC1	0	0	0	0	0	0
CCOC(=O)C1CCCN(C/C=C/c2ccccc2)C1 (stereo not drawn)	0	56	0	0	0	0
Cc1ccc(S(=O)(=O)N2CCN(C(=O)C3CCN(c4ncnc5sc(C)c(C)c45)CC3)CC2)c(C)c1	0	0	0	0	28.8	0
O=C(Nc1ccc(Cl)cc1)c1cc2c(cc1O)[nH]c1ccccc12	29	0	0	0	0	16
CCOC(=O)c1ccc(NC(=S)N2CCSC2c2ccc(Cl)cc2)cc1 (stereo not drawn)	0	45	34	0	0	0
O=C(c1cn(-c2ccccc2)nc1-c1ccc(F)cc1)N1CCCCC1	0	0	0	0	0	16.9
NS(=O)(=O)c1ccc(CCNS(=O)(=O)c2ccc(Cl)cc2)cc1	0	101	0	0	0	0
C=CCN1C(=O)c2ccc(C(=O)N(CC)CC(=O)Nc3ccc(OC)cc3)cc2C1=O	0	0	0	0	0	0
CC(=C/c1ccccc1)/C=N/n1cnnc1	0	0	22.1	0	0	0
CN(c1ccccc1)S(=O)(=O)c1cccc(C(=O)OCC(=O)NCc2ccccc2)c1	0	0	0	0	0	0
CC(=O)c1c(C)oc2ccc(NS(=O)(=O)c3ccc(O)c(C(=O)O)c3)cc12	0	0	0	0	0	0
Cc1ccccc1CS(=O)(=O)c1nnc([C@H](Cc2ccccc2)NC(=O)OC(C)(C)C)o1	0	0	0	0	0	0
Cc1cccc(CN2CCN(C3CN(Cc4ccc(F)cc4)S(=O)(=O)C3)CC2)c1 (stereo not drawn)	0	0	0	0	0	0
CC(/C=N/NC(=O)CCn1nnc2ccccc21)=C\c1ccccc1	0	0	0	0	0	0
Cc1ccc2c(=O)[nH]c(Cc3ccccc3C(=O)O)nc2c1	0	0	0	0	0	0
COc1ccc(OC)c(NC(=O)CSc2nnc(-c3cnccn3)n2C)c1	0	0	0	0	0	0
CCN1CCC2(CC1)N=C(c1ccc(F)cc1)C(=S)N2	0	39	0	0	0	0
Nc1cc(S(=O)(=O)Nc2ccc(Cl)cc2)ccc1N1CCOCC1	0	38.5	0	0	0	0
COc1cc(OC)c(OC)cc1CCC(C)NCCC(c1ccccc1)c1ccccc1 (stereo not drawn)	0	74	0	0	0	0
COC(=O)c1c(N)nc(C)n1-c1ccc(OC)cc1	25	0	0	0	0	0

Compound activity (PubChem)
